Measured values as given in PubChem BioAssay.
Several values for one entry are separate records, joined by “and”; a condition that tells them apart may be missing. Equal entries are not always repeated. Activity calls are given as the source filed them. Unless noted, how the calls were made is not given here.

Experiments:
[1] = test system: Wnt5a (protein binding on small-molecule microarray); assay: Wnt5a binders on small-molecule microarray, primary screen, biophysical, 635/667 nm fluorescence (AID 1142); conditions: 635 nm fluorescence, higher = more signal;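 further: fluorescence read at 667 nm with signal to noise per printed feature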
[2] = cell viability in Huh7 cells, primary screen, cytotoxicity control for HCV replication inhibitor project, CellTiter-Glo luminescence, basal, 48 h (AID 1143); conditions: Huh7 HCV replicon, higher = more signal, called active from +8 up or from −8 down;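 further: Huh7 hepatoma cells carrying a hepatitis C replication reporter with no stimulus; test concentration not given here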
[3] = P. aeruginosa biofilm formation inhibitors, primary screen, PAO1 strain, BacTiter-Glo luminescence, LB-PBS (AID 1144); conditions: 12 h, higher = more signal
[4] = CREB reporter modulators without forskolin, primary screen, cell-based, PC12, CRE-LacZ reporter, unstimulated (AID 1145); conditions: no forskolin, luminescence, 4.5 h, higher = more signal, called active from +8 up or from −8 down
[5] = CREB reporter modulators under forskolin, primary screen, cell-based, PC12, CRE-LacZ reporter, forskolin-stimulated (AID 1146); conditions: luminescence, 4.5 h, higher = more signal, called active from +8 up or from −8 down;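 further: PC12 cells with 6xCRE LacZ reporter stimulated by forskolin 10 µM; beta-galactosidase reporter signal reflecting CREB driven transcription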
[6] = biological target: Streptavidin (Streptomyces avidinii) (UniProt P22629); assay: streptavidin binders on small-molecule microarray, primary screen, artefact control for SMM compound annotation, biophysical, 635/667 nm fluorescence (AID 1147); conditions: streptavidin binding, higher = more signal;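 further: signal reflects streptavidin binding to arrayed compounds as a control protein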
Sequence of Streptavidin (Streptomyces avidinii) (P22629 whole entry, looked up): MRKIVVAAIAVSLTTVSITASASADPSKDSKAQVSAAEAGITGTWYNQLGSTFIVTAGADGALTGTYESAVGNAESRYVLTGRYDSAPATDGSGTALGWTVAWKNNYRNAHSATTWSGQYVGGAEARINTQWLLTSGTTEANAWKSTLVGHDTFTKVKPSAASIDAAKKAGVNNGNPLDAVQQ

[7] = small-molecule binders of probe aInhba, primary screen, biochemical, small-molecule microarray, 635/667 nm fluorescence (AID 1148); conditions: higher = more signal;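 further: score merges 667nm spot fluorescence with signal-to-noise for antibody binding to printed compounds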
Torsin-1A (Homo sapiens) [8] = biological target: Torsin-1A (Homo sapiens) (UniProt O14656); assay: torsin A binders from cell lysate, primary screen, small-molecule microarray, wild-type, 635/667 nm (AID 1149); conditions: COS7 hTOR1A-WT lysate, 635 nm fluorescence, higher = more signal
Sequence of Torsin-1A (Homo sapiens) (O14656 whole entry, looked up): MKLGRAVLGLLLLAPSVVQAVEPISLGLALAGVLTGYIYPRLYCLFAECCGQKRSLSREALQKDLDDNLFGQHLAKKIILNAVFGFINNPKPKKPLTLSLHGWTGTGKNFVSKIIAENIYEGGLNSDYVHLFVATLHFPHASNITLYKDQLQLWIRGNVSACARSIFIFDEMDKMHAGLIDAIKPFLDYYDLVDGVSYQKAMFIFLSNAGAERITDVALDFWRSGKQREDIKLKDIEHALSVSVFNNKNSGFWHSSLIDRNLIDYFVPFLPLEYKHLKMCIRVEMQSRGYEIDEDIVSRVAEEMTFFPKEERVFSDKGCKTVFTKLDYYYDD

Torsin-1A (Homo sapiens) [9] = biological target: Torsin-1A (Homo sapiens) (UniProt O14656); assay: small-molecule binders of mutant TOR1A in lysate, primary screen, cell lysate, small-molecule microarray, COS7 lysate, 635/667 nm fluorescence (AID 1150); conditions: COS7 hTOR1A mutant lysate, 635 nm fluorescence, higher = more signal;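 further: score pools 667 nm emission and signal to noise measuring lysate protein binding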
[10] = test system: Sonic hedgehog protein (Shh); assay: small-molecule binders of Shh protein, primary screen, biochemical, small-molecule microarray, 635/667 nm fluorescence (AID 1151); conditions: small-molecule microarray binding, 635 nm fluorescence; higher = more signal;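 further: Shh protein binding to compounds spotted on small-molecule microarray slides; score combines spot fluorescence intensity with signal-to-noise across triplicate slides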
[11] = E. coli DRC41 culture turbidity changes, primary screen, E. coli filamentation inducer project, strain DRC41, OD650, 48 h (AID 1152);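 further: E. coli MC1000 strain DRC41 lacking acrAB efflux pump and sulA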; conditions: E. coli DRC41 (acrAB sulA), higher = more signal, called active from +8 up or from −8 down
[12] = small-molecule binders of probe aLefty1, primary screen, biochemical, small-molecule microarray, 635/667 nm fluorescence (AID 1153); conditions: higher = more signal;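 further: score merges spot fluorescence with signal-to-noise ratio from the scanned slide images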
[13] = PSAC antagonists in infected red cells, primary screen, cell-based, P. falciparum Indochina, OD700, 1 h (AID 1154); conditions: P. falciparum Indochina infected RBC osmotic lysis, higher = more signal, called active from +8 up or from −8 down
[14] = PSAC antagonists in infected red cells, primary screen, cell-based, P. falciparum Indochina, OD700, 2 h (AID 1155);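 further: lysis reports solute entry through the parasite surface anion channel PSAC; channel blockers reduce lysis of infected cells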; conditions: P. falciparum Indochina infected erythrocytes, osmotic lysis OD700; higher = more signal, called active from +8 up or from −8 down
[15] = osmotic lysis modulators in infected erythrocytes, primary screen, PSAC antagonist project, cell-based, P. falciparum Indochina, OD700, 3 h (AID 1156); conditions: higher = more signal, called active from +8 up or from −8 down
[16] = PSAC antagonists in infected red cells, primary screen, cell-based, P. falciparum Indochina, OD700, 18 h (AID 1157); conditions: P. falciparum Indochina infected erythrocytes, osmotic lysis OD700, 18 h; higher = more signal, called active from +8 up or from −8 down
[17] = modulators of S6 phosphorylation in cells, primary screen, cell-based, A549, cytoblot, luminescence, serum-stimulated (AID 1158); conditions: A549 phospho-S6 cytoblot, 5 h, higher = more signal;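 further: serum-stimulated A549 lung adenocarcinoma cells; signal is phosphorylated S6 detected by cytoblot immunostaining with HRP secondary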
[18] = biological target: NADPH oxidase 2 (Homo sapiens) (UniProt P04839); assay: NOX2-dependent H2O2 signal modulators, primary screen, NOX inhibitor project, cell-based, HEK293-NOX2, PMA-stimulated, Amplex Red fluorescence (AID 1159); conditions: 45 min, higher = more signal, called active from +8 up or from −8 down; further: test concentration not given here
Sequence of NADPH oxidase 2 (Homo sapiens) (P04839 whole entry, looked up): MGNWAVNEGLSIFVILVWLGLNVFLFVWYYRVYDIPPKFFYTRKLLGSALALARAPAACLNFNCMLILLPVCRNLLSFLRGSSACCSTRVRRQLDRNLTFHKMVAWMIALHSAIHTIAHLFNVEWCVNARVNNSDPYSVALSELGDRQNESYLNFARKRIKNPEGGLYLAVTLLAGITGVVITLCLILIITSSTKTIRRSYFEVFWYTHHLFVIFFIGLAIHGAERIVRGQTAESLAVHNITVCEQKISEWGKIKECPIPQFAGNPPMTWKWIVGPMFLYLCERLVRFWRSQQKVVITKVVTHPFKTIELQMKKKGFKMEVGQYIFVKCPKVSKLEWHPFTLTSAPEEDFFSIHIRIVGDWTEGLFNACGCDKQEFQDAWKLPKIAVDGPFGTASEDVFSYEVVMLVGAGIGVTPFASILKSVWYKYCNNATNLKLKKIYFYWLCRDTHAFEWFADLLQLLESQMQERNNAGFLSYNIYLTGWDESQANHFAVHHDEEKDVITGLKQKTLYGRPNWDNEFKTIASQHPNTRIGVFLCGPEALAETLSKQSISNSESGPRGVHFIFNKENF

[19] = biological target: NADPH oxidase 4 (Homo sapiens) (UniProt Q9NPH5); assay: NOX4-dependent H2O2 signal modulators, primary screen, NOX inhibitor project, cell-based, HEK293-NOX4, tetracycline-induced, Amplex Red fluorescence (AID 1160); conditions: 45 min, higher = more signal, called active from +8 up or from −8 down
Sequence of NADPH oxidase 4 (Homo sapiens) (Q9NPH5 whole entry, looked up): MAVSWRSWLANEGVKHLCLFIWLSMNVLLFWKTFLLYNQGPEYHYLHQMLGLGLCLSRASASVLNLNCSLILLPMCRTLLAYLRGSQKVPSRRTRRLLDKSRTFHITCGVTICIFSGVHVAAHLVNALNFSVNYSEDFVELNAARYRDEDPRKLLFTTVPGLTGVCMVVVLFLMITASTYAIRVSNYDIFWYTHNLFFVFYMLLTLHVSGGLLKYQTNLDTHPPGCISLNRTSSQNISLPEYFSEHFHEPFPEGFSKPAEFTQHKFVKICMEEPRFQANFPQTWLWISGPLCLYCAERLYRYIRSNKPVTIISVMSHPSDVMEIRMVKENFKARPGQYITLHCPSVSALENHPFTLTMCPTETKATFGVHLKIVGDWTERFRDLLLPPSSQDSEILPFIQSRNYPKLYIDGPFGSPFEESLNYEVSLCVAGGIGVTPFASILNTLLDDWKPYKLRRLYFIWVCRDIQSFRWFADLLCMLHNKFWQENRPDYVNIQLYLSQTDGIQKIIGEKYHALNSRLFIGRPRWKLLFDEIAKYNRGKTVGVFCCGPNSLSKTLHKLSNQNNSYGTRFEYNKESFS

[20] = biological target: NADPH oxidase 5 (Homo sapiens) (UniProt Q96PH1); assay: NOX5-dependent H2O2 signal modulators, primary screen, NOX inhibitor project, cell-based, HEK293-NOX5, Amplex Red fluorescence (AID 1161); conditions: HEK293-NOX5, ionomycin, 45 min, higher = more signal
Sequence of NADPH oxidase 5 (Homo sapiens) (Q96PH1 whole entry, looked up): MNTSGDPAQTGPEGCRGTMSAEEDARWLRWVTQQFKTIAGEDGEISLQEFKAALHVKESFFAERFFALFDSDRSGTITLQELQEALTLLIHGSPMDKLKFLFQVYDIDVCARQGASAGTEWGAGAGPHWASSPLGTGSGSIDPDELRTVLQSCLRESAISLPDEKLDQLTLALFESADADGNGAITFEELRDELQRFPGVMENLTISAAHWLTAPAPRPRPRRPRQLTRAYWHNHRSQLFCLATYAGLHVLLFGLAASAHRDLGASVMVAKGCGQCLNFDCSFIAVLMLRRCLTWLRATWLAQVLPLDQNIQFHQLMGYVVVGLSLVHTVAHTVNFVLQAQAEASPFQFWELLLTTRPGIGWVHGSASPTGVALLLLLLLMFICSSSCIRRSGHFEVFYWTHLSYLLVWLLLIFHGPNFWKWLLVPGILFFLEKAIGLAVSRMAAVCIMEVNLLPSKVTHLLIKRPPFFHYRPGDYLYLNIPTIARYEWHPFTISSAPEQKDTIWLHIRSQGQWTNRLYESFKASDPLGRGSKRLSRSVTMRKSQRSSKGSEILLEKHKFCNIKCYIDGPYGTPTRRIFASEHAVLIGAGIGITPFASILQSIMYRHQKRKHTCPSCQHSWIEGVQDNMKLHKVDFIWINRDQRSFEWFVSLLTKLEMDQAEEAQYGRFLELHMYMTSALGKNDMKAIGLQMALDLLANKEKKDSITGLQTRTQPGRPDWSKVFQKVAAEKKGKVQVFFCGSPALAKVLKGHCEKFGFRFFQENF

SMILES | composite z-score [1] | z-score [2] | z-score [3] | z-score [4] | z-score [5] | composite z-score [6] | composite z-score [7] | composite z-score (Torsin-1A (Homo sapiens) [8]) | composite z-score (Torsin-1A (Homo sapiens) [9]) | composite z-score [10] | z-score [11] | composite z-score [12] | z-score [13] | z-score [14] | z-score [15] | z-score [16] | z-score [17] | z-score [18] | z-score [19] | z-score [20]
C=C(C)C(=O)OC[C@@H]1CN2[C@@H](CC[C@@H](C)[C@@H]2c2ccc(Br)cc2)C(=O)O1 | -0.0892 | -0.0082 (inactive) | -1.58 (inactive) | 1.54 (inactive) | 0.11 (inactive) | -0.222 | -0.0895 | 0.457 | 0.231 | 0.605 | -0.181 (inactive) | 0.218 | 1.51 (inactive) | 0.0995 (inactive) | 0.289 (inactive) | 0.294 (inactive) | 0.525 | -0.29 (inactive) | 1 (inactive) | 0.481
CC(CO)N1C(=O)[C@@H]2C3C(=O)OCCC=C[C@H]3OC23C=CCN(c2ccc4ccccc4c2)C(=O)[C@@H]13 (stereo not given in full) | -0.758 and -0.416 | 0.0425 (inactive) and 0.0276 (inactive) | 0.87 (inactive) and 1.11 (inactive) | 0.199 (inactive) and 0.756 (inactive) | -0.345 (inactive) and 0.0714 (inactive) | -0.809 and -0.937 | -0.0933 and -0.584 | -1.95 and -1.75 | -1.23 and -1.14 | 0.0707 and -0.262 | -0.562 (inactive) and -0.929 (inactive) | -0.0015 and -0.673 | 3.31 (inactive) and 4.57 (inactive) | 1.28 (inactive) and 0.577 (inactive) | 1.18 (inactive) and 0.724 (inactive) | 0.652 (inactive) and 0.282 (inactive) | -0.631 and -0.363 | 1.68 (inactive) and 1.25 (inactive) | 0.411 (inactive) and 1.05 (inactive) | 2.69 and 2.08
C[C@@H]1CC[C@@H](C(=O)O)N[C@H]1c1ccc(-c2ccco2)cc1 | 0.266 | 0.0233 (inactive) | -0.778 (inactive) | -0.339 (inactive) | -0.885 (inactive) | 0.192 | -0.0791 | 1 | 0.406 | 0.611 | -0.601 (inactive) | 0.0721 | 0.732 (inactive) | 1.2 (inactive) | 0.871 (inactive) | 0.883 (inactive) | -0.282 | -0.71 (inactive) | 0.156 (inactive) | 0.798
COC(=O)C1=C(C)N(Cc2ccccc2)C2=C(C(C)=O)[C@H](c3ccccc3)[C@@](O)(C(=O)OC)C(=O)N2[C@@H]1c1ccccc1 | 0.142 and -0.0685 | -0.912 (inactive) and -3.17 (inactive) | -1.5 (inactive) | 1.1 (inactive) and 0.916 (inactive) | -0.213 (inactive) and -0.284 (inactive) | 0.499 and -0.212 | 0.105 and -0.171 | 0.576 and -0.313 | 0.9 and -0.211 | 0.686 and 0.16 | 0.363 (inactive) and -0.426 (inactive) | -0.0908 and -0.118 | 1.65 (inactive) and 0.383 (inactive) | 0.441 (inactive) and -0.0277 (inactive) | 1.2 (inactive) and -1.16 (inactive) | 0.419 (inactive) and -0.175 (inactive) | 0.582 and 3.5 | 2.34 (inactive) and -3.45 (inactive) | 0.687 (inactive) and 0.321 (inactive) | 0.784 and 0.53
C[C@@H](c1ccccc1)N1C(=O)[C@H]2[C@H]3[C@H](O)[C@H](O)CC(=O)[C@@H]3CC[C@H]2C1=O | 0.314 | -0.961 (inactive) | 0.00582 (inactive) | 1.25 (inactive) | 0.488 (inactive) | 0.192 | -0.0791 | 0.712 | 0.113 | 1.04 | 0.212 (inactive) | -0.229 | 0.207 (inactive) | -1.39 (inactive) | 0.279 (inactive) | -1.63 (inactive) | 0.732 | -0.0197 (inactive) | 0.237 (inactive) | 0.776
COCn1c2ccccc2c2nnc(C(C)=O)nc21 | -0.122 and 0.0561 | -2.71 (inactive) and -2.58 (inactive) | -0.843 (inactive) and -0.869 (inactive) | 0.11 (inactive) and -0.0732 (inactive) | 0.353 (inactive) and 0.754 (inactive) | -0.121 and -0.232 | -0.274 and 0.0111 | 0.331 and 0.417 | -0.302 and 0.13 | 0.479 and 0.343 | -1.46 (inactive) and -0.426 (inactive) | -0.103 and -0.0111 | 1.91 (inactive) and 0.558 (inactive) | -0.781 (inactive) and -1.09 (inactive) | 0.68 (inactive) and 1.07 (inactive) | -1.28 (inactive) and -1.44 (inactive) | 2.52 and 1.53 | -0.424 (inactive) and -0.738 (inactive) | -0.773 (inactive) and -0.0619 (inactive) | -2.97 and -3.35
